# Rows were chosen to be rich in hits. Some 4.6% of all compounds tested hit in one or more screens of this group.
# TIM10 inh: TIM10 yeast growth inhibition. S. cerevisiae TIM10 strain growth, BacTiter-Glo luminescence, 24 h. inhibition, % at 10 µM. 330,000 compounds, 1.4% hits;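 active = inhibition of 40% or more at the single tested concentration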;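 note: wild-type TIM10 isogenic control strain grown at permissive 25 °C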
# NALP3 yeast inh: inhibitors of NALP3 inflammasome in yeast; 330,000 compounds, 0.39% hits; Yeast reconstituted NLRP3/ASC/caspase-1, beta-gal luminescence, 24 h; inhibition, % at 10 µM; AID 2825;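 active = inhibition of 50% or more; inactive = inhibition below 50%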;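 note: plate controls were induced DMSO wells for no effect and uninduced yeast grown without galactose for full effect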
# tim10-1 inh: tim10-1 yeast growth inhibition; S. cerevisiae tim10-1 ts strain growth, BacTiter-Glo, 24 h; inhibition, % at 20 µM; 330,000 compounds, 2.2% hits; AID 463190;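 active = inhibition of at least 40%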;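 note: mutant grown at 25 °C; 0% = DMSO wells with yeast and 100% = wells holding no yeast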
# tim23-1 inh: inhibits growth of tim23-1 mutant yeast | S. cerevisiae tim23-1 growth, BacTiter-Glo luminescence, 24 h | inhibition, % at 20 µM | 330,000 compounds, 1.3% hits | AID 463212;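 active = growth inhibition of the mutant yeast at or above 50%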;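 note: temperature-sensitive mutant grown at 25 °C; plate controls were DMSO-treated mutant yeast for no effect and medium wells lacking yeast for full effect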
# SKKanGAS inh: inhibitors of SKKanGAS S. pyogenes growth in kanamycin (SK-promoter or general growth effect). BacTiter-Glo, 6 h. inhibition, % at 7.5 µM. 300,000 compounds, 1.3% hits;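 active = mean replicate score, as percent of positive control median, at least 50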;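 note: strain carries kanamycin resistance gene driven by streptokinase promoter and grows in 40 µg/ml kanamycin; loss of luminescence reflects streptokinase promoter inhibition or plain growth inhibition; 0% = median of DMSO wells and 100% = positive control at its reference dose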
# tim23-1 conf: tim23-1 yeast growth inhibition, confirmed; inhibition, % at 20 µM; AID 463218; shares compounds with tim23-1 inh; 4,400 compounds, 83% hits; S. cerevisiae tim23-1 growth, BacTiter-Glo luminescence, 24 h;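 active = inhibition above about 39% in either of two replicate wells at 20 µM, limit read from the data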;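 note: temperature-sensitive tim23-1 mutant grown at 25 °C; 0% = DMSO wells with yeast and 100% = medium wells without yeast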
# An asterisk follows results filed as active; . = not tested or not shown.
SMILES,TIM10 inh,NALP3 yeast inh,tim10-1 inh,tim23-1 inh,SKKanGAS inh,tim23-1 conf
COc1cccc2cc(C(C)=O)oc12,-13.1,2.6,26.4,6.0,-1.7,.
CCOC(=O)C1CCN(S(=O)(=O)c2c(Cl)ccc3nonc23)CC1,20.9,20.3,25.3,65.1*,-10.3,60.3*
Cc1ccc(S(=O)(=O)N2C[C@@H]3[C@H]4CC[C@H](C4)[C@@H]3[C@@H](C)[C@H]2C#N)cc1,0.0,.,17.5,90.8*,.,39.8*
O=c1c(Cl)nc2cc(Cl)ccc2n1CCNc1ncc(C(F)(F)F)cc1Cl,-18.0,24.0,21.3,62.3*,-1.4,7.7
C/C(N)=C(/C#N)C(=O)COc1ncnc2ccccc12,-0.9,5.5,0.1,-1.2,-6.1,.
Cc1onc(-c2c(Cl)cccc2Cl)c1C(=O)N[C@@H]1C(=O)N2[C@@H]1SC(C)(C)[C@@H]2C(=O)O,-0.2,2.0,5.2,15.2,3.7,.
Cc1c2ccccc2nc2ccccc12,21.5,22.9,26.3,70.4*,8.8,62.6*
O=C(Nc1nc2cc3c(cc2s1)OCCO3)C1CCCCC1,16.5,32.0,30.1,56.9*,.,57.0*
Cn1c(=O)c2c(SCC(=O)N3CCCCC3)nc(-c3ccccc3F)nc2n(C)c1=O,2.0,4.6,20.3,3.5,37.4,.
C(=N\c1nccs1)/c1cccnc1,-9.1,5.1,12.2,20.1,-2.2,.
O=C(c1ccccc1)N1CCCCC(Sc2nnc3ccccn23)C1=O (centres undefined),-10.6,8.4,-5.2,2.1,-3.6,.
C/C(=C\C(=O)c1ccc(C)cc1)Nc1cccc(O)c1,-2.5,33.9,2.5,50.5*,-2.6,34.0
C/C(=N\Nc1cc(N2CCCCC2)nc(C)n1)c1ccc(Br)cc1,8.4,22.6,20.1,56.7*,81.7*,48.5*
COc1ccc(C(CNS(=O)(=O)c2ccc(F)cc2)N2CCN(C)CC2)cc1 (centres undefined),5.1,8.1,5.9,-8.2,35.7,.
CCN1CCN(C(=O)c2cn(CCOC)c(=O)c3c2c2ccccc2n3C)CC1,1.5,-0.5,5.9,-11.5,-5.8,.
COC(=O)c1c(C)cc(O)c(C=O)c1O,0.0,7.7,8.8,56.3*,0.8,45.3*
Cc1ccc(-n2nnnc2SCC(=O)NC2CC2)cc1C,13.7,17.2,19.1,9.2,1.6,.
Cc1cccc(NC(=S)NNc2cccc(Cl)c2)c1,23.9,12.4,22.7,52.3*,14.0,55.3*
CCOc1cc2c3c(c1)C(C)CC(C)(C)N3C(=O)C2=O (centres undefined),29.7,28.3,27.2,50.1*,-0.2,54.8*
Cc1cc(C)nc(SCC(=O)Nc2nc(-c3ccccc3)c(-c3ccccc3)o2)n1,-10.6,-17.8,-50.8,0.8,24.3,.
Cc1nn(-c2ccccc2)c(OC(=O)c2cccs2)c1S(=O)(=O)c1ccccc1,30.7,3.3,29.4,58.2*,2.8,51.3*
CCn1c(Cn2nnc(-c3ccccc3)n2)nnc1SCc1ccc(Cl)c(Cl)c1,28.5,24.6,32.9,53.2*,9.3,45.3*
COc1ccc(CCN(C)C(=S)Nc2ccc(SC(F)F)cc2)cc1OC,10.2,10.2,6.5,11.6,8.6,.
COC(=O)c1ccc(COc2ccccc2/C=C(\C#N)C(=O)Nc2ccc(C)cc2C)cc1,12.2,17.8,19.3,4.1,-4.3,.
OC(COC(c1ccccc1)c1ccccc1)CN1CCc2ccccc2C1 (centres undefined),13.5,9.4,14.9,6.5,-4.3,.
SMILES,TIM10 inh,NALP3 yeast inh,tim10-1 inh,tim23-1 inh,SKKanGAS inh,tim23-1 conf
Cc1ccc(-c2ccc(C3C(C#N)=C(N)Oc4n[nH]c(C)c43)o2)cc1 (centres undefined),14.1,4.6,25.5,59.8*,1.0,46.2*
CCC(=O)CN(Cc1cc(OC)ccc1OC)S(=O)(=O)c1ccccc1Br,2.4,.,27.7,57.7*,.,26.1
O=c1c2c(n3cnnc3n1C1CCCCC1)-c1ccccc1CC21CCCCC1,29.8,-14.8,31.4,53.9*,15.4,14.6
O=C(CSC(=S)N1CCCC1)N1CCN(S(=O)(=O)c2cccc([N+](=O)[O-])c2)CC1,-1.0,12.8,21.5,15.6,-3.2,.
COc1ccc(-c2c(C#N)c(N)nc3c2CCc2ccccc2-3)cc1OC,29.4,4.5,39.7,51.0*,19.9,34.2
CCOc1cc2c3c(c1)C(C)=CC(C)(C)N3C(=O)C2=O,14.3,29.4,11.2,56.1*,7.4,56.2*
Cc1ccc(OC(=O)c2ccc(C)c([N+](=O)[O-])c2)cn1,-1.4,19.1,8.1,7.2,0.2,.
COc1ccc(CNC(=S)NC2CCCC2)cc1,15.2,13.3,7.5,12.3,2.4,.
CCN(CC)c1ccc(/C=C2/C(=O)ON=C2C)cc1,17.5,10.8,31.8,55.8*,0.6,60.4*
Cc1cc([N+](=O)[O-])ccc1NC(=S)NC(=O)Cc1ccccc1,29.6,37.4,35.4,50.1*,3.7,26.8
Cn1c(=O)c2c(ncn2CC(=O)OCCCC(=O)c2ccc(Br)cc2)n(C)c1=O,0.4,-0.2,9.8,15.4,.,.
O=C(CN1C(=O)NC2(CCCC2)C1=O)Nc1cc(Cl)ccc1N1CCCCC1,-6.1,11.4,1.2,10.4,-1.0,.
Cc1csc(NC(=O)c2cc3c(s2)CCCC3)n1,36.0,11.1,35.6,49.9,9.4,.
CC(C)CCOc1ccc(C(=O)NNC(=O)CNC(=O)c2ccccc2F)cc1,0.7,-7.0,0.4,3.8,.,.
CCOC(=O)/C(C#N)=C/c1cc2cc(C)c(C)cc2nc1Cl,30.0,15.6,-3.3,61.9*,-2.6,69.5*
CCC(=O)N(C(=O)CC)N1CCN(c2ccncc2S(=O)(=O)N2CCCCC2)CC1,6.4,6.2,15.3,17.8,0.6,.
c1csc(CSc2nc3ccccc3s2)c1,7.6,16.5,5.7,16.7,15.2,.
COc1ccc(C(=O)N2CCCCCC2)cc1S(=O)(=O)N1CCOCC1,2.9,8.5,0.3,2.6,-2.9,.
COc1ccc(C2CC(=O)Oc3cc(O)ccc32)cc1 (centres undefined),7.3,.,2.2,56.7*,.,45.5*
COc1cc(/C=C/C(=O)OCC(=O)Nc2ccc([N+](=O)[O-])cc2)ccc1O,-4.1,-2.6,-8.8,-8.1,5.4,.
O=C(Nc1ccc(C(=O)N2CCCc3ccccc32)cc1)c1cccs1,7.4,23.0,4.1,51.9*,-0.2,44.3*
O=C(NC(=S)Nc1cccc(Cl)c1N1CCCCC1)c1cccs1,38.3,18.7,32.1,52.7*,60.0*,-131.4
C[C@H](NC(=O)c1ccc(Cl)cc1)C(=O)OCn1nnc2ccccc2c1=O,-28.6,-7.7,-11.6,7.3,.,.
C=CCNC(=O)C(=O)Nc1ccc2c(c1)N(S(=O)(=O)c1cccs1)CCC2,35.0,16.4,34.7,51.5*,9.9,41.5*
